Records with an inconclusive call do not appear. Activity calls are given as the source filed them. Unless noted, the call rests on the fitted dose curve; in most records, active means well fitted curve in the direction sought with a large enough effect; inconclusive means small, poorly fitted or top-dose-only effect, or another doubt; inactive means no such curve, though single readings can be large; an effect the other way counts as inactive or inconclusive.
Key:
[1] = target: Tumor susceptibility gene 101 protein (Homo sapiens) (UniProt Q99816); test: qHTS Assay for Iinhibitors of HIV-1 Budding by Blocking the Interaction of PTAP/TSG101: Hit Validation (AID 651600); further: nearly all actives have a fitted effect of over 70% in size; further: potency means the concentration at half of the fitted maximal effect
Procedure, shortened: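 Fluorescence polarization binding assay: Tsg101 binding domain (10 uM) mixed with compounds and FITC-labeled PTAP peptide (50 nM) in HEPES pH 7.5, 0.15 M NaCl, 0.01% Tween 20, EDTA, TCEP; 20 min at r.t.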

[2] = target: Rap guanine nucleotide exchange factor 3 (Homo sapiens) (UniProt O95398); test: Confirmatory qHTS for antagonist of cAMP-regulated guanine nucleotide exchange factor 3 (EPAC1) (AID 1645880); conditions: EPAC1 Rap1B-BODIPY-GDP exchange, fluorescence; activity, negative = inhibition: at 115 µM (top of the series); further: nearly all actives have a fitted effect of over 55% in size; further: potency means the concentration at half of the fitted maximal effect;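 on activity, negative = inhibition: plate controls were DMSO only for no effect and full effect of the ATA control for full effect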
Procedure, shortened: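 Nucleotide exchange uses 100 nM EPAC1, 250 nM RAP1B-BODIPY-GDP and 50 uM GDP, with compounds in a concentration-titration series. After 5 min at room temperature, fluorescence (480 nm ex/540 nm em) is read every 5 min for 30 min. Data are normalized to control ATA and DMSO.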

[3] = target: Rap guanine nucleotide exchange factor 3 (Homo sapiens) (UniProt O95398); test: Confirmatory qHTS for agonist of cAMP-regulated guanine nucleotide exchange factor 3 (EPAC1) (AID 1645881); further: nearly all actives have a fitted effect of over 75% in size; further: potency means the concentration at half of the fitted maximal effect;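 on activation: EPAC1 catalysed release of BODIPY-GDP from Rap1B seen as fluorescence loss; 100% = effect of cAMP agonist control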
[4] = target: Rap guanine nucleotide exchange factor 4 (Homo sapiens) (UniProt Q8WZA2); test: Confirmatory qHTS for agonist of cAMP-regulated guanine nucleotide exchange factor 4 (EPAC2) (AID 1645884);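 further: nucleotide exchange releases bodipy-GDP from Rap1 and this lowers its fluorescence; nearly all actives have a fitted effect of over 65% in size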; further: potency means the concentration at half of the fitted maximal effect
[5] = target: Rap guanine nucleotide exchange factor 4 (Homo sapiens) (UniProt Q8WZA2); test: Confirmatory qHTS for antagonist of cAMP-regulated guanine nucleotide exchange factor 4 (EPAC2) (AID 1645885); further: nearly all actives have a fitted effect of over 25% in size; further: potency means the concentration at half of the fitted maximal effect
[6] = target: Rap guanine nucleotide exchange factor 3 (Homo sapiens) (UniProt O95398); test: Counterscreen qHTS for agonist of cAMP-regulated guanine nucleotide exchange factor 3 (EPAC1) (AID 1645889); further: nearly all actives have a fitted effect of over 40% in size; further: potency means the concentration at half of the fitted maximal effect; on activation: % of control where 0% means no effect
Procedure, shortened: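 Rap1B–BODIPY-GDP (250 nM) with 50 uM GDP; compounds pin-transferred to 9.74 nM–152 uM final (activator) or from 7.32 nM upwards (inhibitor). Fluorescence Ex/Em 480/540 nm read at 5 and 30 min, then after adding cAMP or buffer, at room temperature.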

[7] = target: Lysosomal acid glucosylceramidase (Homo sapiens) (UniProt P04062); test: Glucocerebrosidase-p2 (AID 348; in the data active means potency below about 10 µM; further: potency means the concentration at half of the fitted maximal effect); conditions: purified GBA, blue fluorogenic substrate, 40 min
Procedure, shortened: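 Compounds titrated from 0.6 nM upwards against 0.2 nM enzyme in pH 5.9 citric acid/KH2PO4, taurocholate, tween-20; blue fluorogenic substrate 80 uM, 40 min room temperature, stopped and read Ex 365/Em 440 for AC50.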

[8] = AP1 Signaling Pathway (AID 357; active means well fitted curve in either direction with a large enough effect, not every such curve was filed as active;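 further: ME-180 reporter cells stimulated with EGF at its EC50 level; on the % scale 0 is the no-effect control and ±100 the full control effect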); conditions: ME-180 AP-1-bla reporter, EGF-induced, beta-lactamase ratio, 5 h; at 7.69 µM (top of the series) unless noted
Procedure, shortened: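 Modulation of EGF-driven AP-1 transcription was assessed with a beta-lactamase reporter in ME-180 cells. Compound and EC50 EGF were co-incubated 5 hours at 37 °C before 2.5-hour CCF4 loading at room temperature and dual-emission reading.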

[9] = target: Cytochrome P450 1A2 (Homo sapiens) (UniProt P05177); test: p450-cyp1a2 (AID 410; calls by dose curve; further: potency means the concentration at half of the fitted maximal effect)
Procedure, shortened: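 Human CYP1A2 (20nM) demethylated Luciferin-ME at its Km (100uM) in 100mM KPO4. After 10 min compound preincubation, NADPH regeneration ran the reaction 60 min at room temperature. Luciferin was read by luminescence, normalized to 57 uM furafylline.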

[10] = NFAT Signaling Pathway (AID 444; active means well fitted curve in either direction with a large enough effect, not every such curve was filed as active;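 further: carbachol stimulus at about its EC50 of 1 µM final; on the % scale 0 is the no-effect control and ±100 the full control effect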); conditions: Jurkat NFAT-bla M1, carbachol, beta-lactamase ratio, 5 h; at 7.69 µM (top of the series) unless noted
Procedure, shortened: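 Jurkat cells with NFAT-driven β-lactamase reporter and co-expressed M1 receptor, stimulated with carbachol (final 1 uM, ~EC50), compound titration, 5 h at 37 °C. CCF4 loaded 1 h at RT; 460/530 nm ratio gave %activity and AC50.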

[11] = target: Glucocorticoid receptor (Homo sapiens) (UniProt P04150); test: GR-GFP Redistribution (AID 450;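 active means compounds whose dose series gives a full or clear partial fitted curve of increased nuclear translocation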; further: potency means the concentration at half of the fitted maximal effect); conditions: U2OS GR-GFP nuclear translocation, laser cytometry, 2 h
[12] = target: Glucocorticoid receptor (Homo sapiens) (UniProt P04150); test: GR-EFC Redistribution (AID 451; calls by dose curve; further: potency means the concentration at half of the fitted maximal effect); conditions: CHO-K1 GR-EFC translocation, beta-gal luminescence, 2 h
Procedure, shortened: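 CHO-K1 cells expressing nuclear EA and GR-ED fragments of b-gal; compounds titrated up to 46 uM final, 2 h at 37 C. GR nuclear translocation read as complemented b-gal luminescence after 1 h RT detection.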

[13] = target: 3',5'-cyclic-AMP phosphodiesterase 4B (Homo sapiens) (UniProt Q07343); test: qHTS Assay for Inhibitors of PDE-IV (AID 607; active means well fitted activation curve with a large enough effect in the main read-out, with a control signal flat, not every such curve was filed as active; further: % of control where 0% means no effect)
Procedure, shortened: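 Cell-based read-out of cAMP via a modified cyclic nucleotide-gated channel and membrane potential dye (535/590 nm) in HEK293 cells expressing PDE4 endogenously. Compounds tested up to 22.9 uM final; 100 uM RO 20-1724 reference.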

[14] = target: Cytochrome P450 3A4 (Homo sapiens) (UniProt P08684); test: qHTS Assay for Activators of Cytochrome P450 3A4 (AID 885); further: nearly all actives have a fitted effect of over 65% in size
Procedure, shortened: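 Signal was normalized against complete inhibition by 57 uM ketoconazole. The reaction used 20nM CYP3A4 with 25uM Luciferin-PPXE, 10-min compound preincubation and a 60-min NADPH-supported step at RT.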

[15] = qHTS Assay for Identification of Small Molecule Agonists for Hypoxia Response Element Signaling Pathway (AID 914; active means well fitted activation curve with a large enough effect in the signal ratio, with a control signal flat, not every such curve was filed as active; the % refers to the signal ratio; further: potency means the concentration at half of the fitted maximal effect); conditions: ME-180 HRE-bla reporter, beta-lactamase ratio, CoCl2, 17 h; activation: hits give high values
Procedure, shortened: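 HRE-bla ME-180 assay for agonist-like enhancement of an EC50 CoCl2 stimulus: 17 h at 37 degrees Celsius, CCF4 for 2.5 h, ratiometric 460/530 nm signal converted to %Activity and fitted to AC50.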

[16] = target: Dual specificity protein kinase CLK4 (Homo sapiens) (UniProt Q9HAZ1); test: qHTS Assay for Inhibitors of CDC-like Kinase 4 (Kinase-Glo Assay) (AID 1770); further: on the % scale 0 is the no-effect control and ±100 the full control effect; nearly all actives have a fitted effect of over 65% in size
Procedure, shortened: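 25 nM Clk4 with 100 uM RS repeat peptide and 1 uM ATP (final) in Tris pH7.5, 10 mM MgCl2, 4.5 h at room temperature. Remaining ATP measured by Kinase-Glo luciferase luminescence.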

[17] = target: Dual specificity protein kinase CLK4 (Homo sapiens) (UniProt Q9HAZ1); test: qHTS Assay for Inhibitors of CDC-like Kinase 4 (ADP-FP Assay) (AID 1795);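 further: recombinant human CLK4 phosphorylating RS repeat peptide at 1 µM ATP; on the % scale 0 is the no-effect control and ±100 the full control effect; nearly all actives have a fitted effect of over 60% in size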
Procedure, shortened: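 Recombinant Clk4 (6.25 nM) phosphorylated 100 uM RS repeat peptide with 1 uM ATP in 25 mM Tris pH 7.5, 10 mM MgCl2, 0.5 mM EGTA, 2.5 mM DTT, 0.01% Triton X-100 for 1 h. ADP was detected by Transcreener ADP2 competitive fluorescence polarization after 30 min at room temperature.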

[18] = Confirmation and Secondary Assay for Modulators of Hemoglobin Beta Chain Splicing at IVS2 654 locus (AID 910);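 further: HeLa cells stably carrying EGFP split by mutant beta-globin IVS2-654 intron; % of control where 0% means no effect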
Procedure, shortened: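 HeLa cells stably expressing EGFP interrupted by β-globin IVS2-654 intron, seeded overnight in Opti-MEM/2% FCS, then treated 2 days at 37 °C. Restored splicing read as total peak GFP intensity per well by laser scanning cytometry (488 nm excitation, 500–520 nm emission); 500 nM antisense PNA as control.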

[19] = Confirmation and Secondary Assay for Modulators of Hemoglobin Beta Chain Splicing at IVS2 705 locus (AID 930);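 further: HeLa cells stably expressing the EGFP-705 splicing reporter; GFP fluorescence per well restored by corrected splicing of the IVS2-705 intron in EGFP; % of control where 0% means no effect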
Procedure, shortened: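 HeLa IVS2-705 EGFP reporter cells, 500/well, compound 2 d at 37C; correct splicing yields fluorescent EGFP. Control: 500 nM antisense PNA. Read-out: total peak GFP intensity.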

[20] = target: Ubiquitin carboxyl-terminal hydrolase 1 (Homo sapiens) (UniProt O94782); test: Inhibitors of USP1/UAF1: Pilot qHTS (AID 504865);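 further: rhodamine fluorescence freed from ubiquitin-rhodamine substrate followed over time; top concentration of the series differs between compounds; on the % scale 0 is the no-effect control and ±100 the full control effect; nearly all actives have a fitted effect of over 35% in size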
Procedure, shortened: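 USP1/UAF1 complex at 1 nM preincubated 15 min at room temperature with compound, then Ub-Rho substrate added at 150 nM final. Fluorescence (480/540 nm) read kinetically in 50 mM HEPES pH 7.8, 0.5 mM EDTA, 1 mM TCEP, 0.1 mg/ml BSA, 0.01% Tween-20.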

[21] = Stat Signaling Pathway (AID 446; active means well fitted curve in either direction with a large enough effect, not every such curve was filed as active;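 further: ME-180 cervical cancer cells given 40 pM IL-6 alongside compound; SIE-controlled beta-lactamase reporter measured as 460/530 nm FRET emission ratio; on the % scale 0 is the no-effect control and ±100 the full control effect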)
Procedure, shortened: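 Reporter line: ME-180 cervical carcinoma, SIE-beta-lactamase. Treatment: compound with 40 pM IL-6, 5 hrs, 37 C, in low-serum OPTI-MEM with 10 mM HEPES pH 7.3. Detection: 460/530 nm fluorescence.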

[22] = target: Mitogen-activated protein kinase 10 (Mus musculus) (UniProt Q61831); test: JNK3 AlphaScreen Assay (AID 530; active means well fitted curve in either direction with a large enough effect, not every such curve was filed as active;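 further: kinase came from lysate of stimulated human HepG2 cells; signal reports phosphorylation of biotinylated GST-cJun 1-79 at Ser73 with 10 µM ATP; on the % scale 0 is the no-effect control and ±100 the full control effect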)
Procedure, shortened: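 qHTS format: compounds tested as titrations against IL-1beta/TNF-alpha-activated HepG2 lysate JNK3 with biotin-GST-cJun substrate and 10 uM ATP at room temperature. Loss of anti-phospho-cJun AlphaScreen signal indicates inhibition.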

[23] = target: Cytochrome P450 2C19 (Homo sapiens) (UniProt P33261); test: qHTS Assay for Inhibitors and Substrates of Cytochrome P450 2C19 (AID 899); further: potency means the concentration at half of the fitted maximal effect; nearly all actives have a fitted effect of over 60% in size
Procedure, shortened: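 Luminescent read-out of luciferin formed from Luciferin-H EGE (10uM, equal to KM). Enzyme 5nM in 50mM KPO4; compound added, 10 min at 37C, then NADPH regenerating system for 60 min at 37C. Full inhibition defined by 57uM ketoconazole.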

Chain of Rap guanine nucleotide exchange factor 4 (Homo sapiens) (Q8WZA2 whole entry, looked up): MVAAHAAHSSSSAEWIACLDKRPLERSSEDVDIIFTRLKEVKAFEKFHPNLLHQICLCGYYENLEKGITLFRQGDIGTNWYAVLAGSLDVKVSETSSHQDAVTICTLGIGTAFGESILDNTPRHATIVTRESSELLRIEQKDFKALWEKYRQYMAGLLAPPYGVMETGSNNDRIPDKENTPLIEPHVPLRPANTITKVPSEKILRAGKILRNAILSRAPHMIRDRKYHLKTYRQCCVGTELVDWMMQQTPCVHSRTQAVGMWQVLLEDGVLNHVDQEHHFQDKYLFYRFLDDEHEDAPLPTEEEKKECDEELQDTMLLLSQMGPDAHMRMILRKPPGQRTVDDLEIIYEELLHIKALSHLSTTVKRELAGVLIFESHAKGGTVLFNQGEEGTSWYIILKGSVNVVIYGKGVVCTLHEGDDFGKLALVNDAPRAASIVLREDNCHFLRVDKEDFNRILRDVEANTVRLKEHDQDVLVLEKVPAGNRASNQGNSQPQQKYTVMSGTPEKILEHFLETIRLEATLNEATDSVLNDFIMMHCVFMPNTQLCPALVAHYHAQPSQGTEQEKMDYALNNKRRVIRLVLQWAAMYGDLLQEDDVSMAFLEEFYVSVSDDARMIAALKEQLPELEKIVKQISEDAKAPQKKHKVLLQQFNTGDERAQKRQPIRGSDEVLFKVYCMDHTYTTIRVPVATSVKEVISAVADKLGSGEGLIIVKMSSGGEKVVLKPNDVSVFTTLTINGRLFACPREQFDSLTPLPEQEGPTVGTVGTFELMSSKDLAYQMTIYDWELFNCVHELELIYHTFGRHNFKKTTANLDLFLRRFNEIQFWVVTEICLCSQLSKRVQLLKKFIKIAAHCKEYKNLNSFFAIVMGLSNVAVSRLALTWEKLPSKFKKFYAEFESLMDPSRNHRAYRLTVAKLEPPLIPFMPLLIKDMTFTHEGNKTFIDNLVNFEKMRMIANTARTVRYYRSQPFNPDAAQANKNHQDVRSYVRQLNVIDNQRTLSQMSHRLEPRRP
Chain of Glucocorticoid receptor (Homo sapiens) (P04150 whole entry, looked up, the tested form may be a part): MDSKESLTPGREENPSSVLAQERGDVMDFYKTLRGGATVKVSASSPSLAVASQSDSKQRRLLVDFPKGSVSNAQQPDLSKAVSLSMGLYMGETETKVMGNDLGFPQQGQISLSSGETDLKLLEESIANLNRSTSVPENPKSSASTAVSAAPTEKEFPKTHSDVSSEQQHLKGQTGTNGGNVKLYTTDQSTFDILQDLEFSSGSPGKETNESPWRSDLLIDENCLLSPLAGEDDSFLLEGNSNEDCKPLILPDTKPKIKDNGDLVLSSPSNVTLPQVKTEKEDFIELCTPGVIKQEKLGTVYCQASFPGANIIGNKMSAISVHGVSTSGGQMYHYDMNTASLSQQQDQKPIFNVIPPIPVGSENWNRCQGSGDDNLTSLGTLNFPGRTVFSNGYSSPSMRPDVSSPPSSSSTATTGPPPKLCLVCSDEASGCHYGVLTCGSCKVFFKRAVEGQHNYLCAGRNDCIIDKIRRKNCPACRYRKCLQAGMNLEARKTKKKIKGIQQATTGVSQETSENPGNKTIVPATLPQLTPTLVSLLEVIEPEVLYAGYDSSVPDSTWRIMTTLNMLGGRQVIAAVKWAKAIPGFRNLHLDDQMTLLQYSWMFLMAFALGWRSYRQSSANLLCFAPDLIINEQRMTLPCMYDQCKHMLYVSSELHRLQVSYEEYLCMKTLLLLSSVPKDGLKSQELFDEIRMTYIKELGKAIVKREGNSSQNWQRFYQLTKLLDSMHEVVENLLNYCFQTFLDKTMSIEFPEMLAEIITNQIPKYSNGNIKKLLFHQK
Chain of Rap guanine nucleotide exchange factor 3 (Homo sapiens) (O95398 whole entry, looked up): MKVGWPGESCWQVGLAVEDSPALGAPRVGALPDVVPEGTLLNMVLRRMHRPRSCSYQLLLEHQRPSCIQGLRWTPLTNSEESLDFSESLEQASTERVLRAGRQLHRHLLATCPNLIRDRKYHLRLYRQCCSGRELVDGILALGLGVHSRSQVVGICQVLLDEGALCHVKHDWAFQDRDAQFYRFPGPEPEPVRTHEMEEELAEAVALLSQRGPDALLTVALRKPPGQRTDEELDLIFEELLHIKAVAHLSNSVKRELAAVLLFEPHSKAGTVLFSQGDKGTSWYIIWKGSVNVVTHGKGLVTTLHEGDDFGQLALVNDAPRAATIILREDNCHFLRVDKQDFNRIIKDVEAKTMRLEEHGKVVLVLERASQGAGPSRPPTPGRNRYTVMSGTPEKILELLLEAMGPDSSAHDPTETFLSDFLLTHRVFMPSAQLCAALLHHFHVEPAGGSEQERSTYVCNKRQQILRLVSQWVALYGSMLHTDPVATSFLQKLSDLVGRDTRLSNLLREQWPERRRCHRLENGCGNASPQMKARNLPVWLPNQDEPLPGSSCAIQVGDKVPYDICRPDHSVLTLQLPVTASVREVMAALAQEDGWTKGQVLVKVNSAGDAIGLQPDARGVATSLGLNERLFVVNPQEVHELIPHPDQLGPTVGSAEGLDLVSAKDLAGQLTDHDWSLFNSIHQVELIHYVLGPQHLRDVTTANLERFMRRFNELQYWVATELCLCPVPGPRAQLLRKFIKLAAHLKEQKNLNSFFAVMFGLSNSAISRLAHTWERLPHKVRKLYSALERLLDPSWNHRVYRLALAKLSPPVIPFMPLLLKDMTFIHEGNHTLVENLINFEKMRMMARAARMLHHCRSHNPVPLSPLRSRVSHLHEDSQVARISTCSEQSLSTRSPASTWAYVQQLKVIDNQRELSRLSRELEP
Chain of Lysosomal acid glucosylceramidase (Homo sapiens) (P04062 whole entry, looked up): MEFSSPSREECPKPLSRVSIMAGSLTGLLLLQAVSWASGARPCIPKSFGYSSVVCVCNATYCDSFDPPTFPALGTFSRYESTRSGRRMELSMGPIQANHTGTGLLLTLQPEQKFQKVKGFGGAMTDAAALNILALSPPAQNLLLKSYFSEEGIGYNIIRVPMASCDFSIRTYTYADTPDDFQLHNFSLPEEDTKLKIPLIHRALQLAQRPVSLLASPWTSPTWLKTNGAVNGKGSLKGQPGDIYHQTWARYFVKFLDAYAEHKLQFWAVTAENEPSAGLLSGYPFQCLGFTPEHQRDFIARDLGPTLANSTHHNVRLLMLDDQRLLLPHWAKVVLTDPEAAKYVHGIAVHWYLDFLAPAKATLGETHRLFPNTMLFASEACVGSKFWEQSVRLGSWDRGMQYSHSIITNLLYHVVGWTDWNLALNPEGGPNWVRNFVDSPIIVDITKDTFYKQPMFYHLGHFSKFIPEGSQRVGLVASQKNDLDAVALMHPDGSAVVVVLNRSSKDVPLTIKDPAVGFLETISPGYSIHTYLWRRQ
Chain of Cytochrome P450 3A4 (Homo sapiens) (P08684 whole entry, looked up): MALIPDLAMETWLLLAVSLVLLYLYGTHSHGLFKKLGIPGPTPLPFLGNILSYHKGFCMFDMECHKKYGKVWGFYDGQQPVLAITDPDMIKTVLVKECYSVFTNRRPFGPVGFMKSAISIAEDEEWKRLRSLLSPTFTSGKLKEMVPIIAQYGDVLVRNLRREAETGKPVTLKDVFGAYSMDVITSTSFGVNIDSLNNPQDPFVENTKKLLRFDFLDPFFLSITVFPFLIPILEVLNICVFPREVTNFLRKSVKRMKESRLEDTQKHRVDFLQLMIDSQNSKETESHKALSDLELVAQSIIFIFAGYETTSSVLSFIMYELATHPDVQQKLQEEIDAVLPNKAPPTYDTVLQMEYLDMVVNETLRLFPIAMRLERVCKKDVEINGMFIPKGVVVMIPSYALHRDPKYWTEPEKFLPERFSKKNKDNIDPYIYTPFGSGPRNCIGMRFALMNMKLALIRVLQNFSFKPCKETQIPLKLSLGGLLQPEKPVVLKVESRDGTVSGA
Chain of Cytochrome P450 1A2 (Homo sapiens) (P05177 whole entry, looked up): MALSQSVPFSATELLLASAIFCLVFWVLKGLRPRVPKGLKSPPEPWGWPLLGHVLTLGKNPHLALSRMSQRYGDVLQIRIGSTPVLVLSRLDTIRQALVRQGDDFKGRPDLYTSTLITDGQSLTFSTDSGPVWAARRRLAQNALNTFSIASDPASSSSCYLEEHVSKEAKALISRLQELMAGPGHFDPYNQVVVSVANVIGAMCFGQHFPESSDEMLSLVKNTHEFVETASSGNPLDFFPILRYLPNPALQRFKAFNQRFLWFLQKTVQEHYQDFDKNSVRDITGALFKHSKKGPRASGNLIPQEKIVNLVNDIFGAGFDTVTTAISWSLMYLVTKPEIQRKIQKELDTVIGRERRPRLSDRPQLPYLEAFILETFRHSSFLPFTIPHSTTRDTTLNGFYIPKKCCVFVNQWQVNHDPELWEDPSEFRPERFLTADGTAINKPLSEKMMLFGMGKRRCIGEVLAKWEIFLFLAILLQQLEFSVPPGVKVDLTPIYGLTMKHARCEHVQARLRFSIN
Chain of Dual specificity protein kinase CLK4 (Homo sapiens) (Q9HAZ1 whole entry, looked up): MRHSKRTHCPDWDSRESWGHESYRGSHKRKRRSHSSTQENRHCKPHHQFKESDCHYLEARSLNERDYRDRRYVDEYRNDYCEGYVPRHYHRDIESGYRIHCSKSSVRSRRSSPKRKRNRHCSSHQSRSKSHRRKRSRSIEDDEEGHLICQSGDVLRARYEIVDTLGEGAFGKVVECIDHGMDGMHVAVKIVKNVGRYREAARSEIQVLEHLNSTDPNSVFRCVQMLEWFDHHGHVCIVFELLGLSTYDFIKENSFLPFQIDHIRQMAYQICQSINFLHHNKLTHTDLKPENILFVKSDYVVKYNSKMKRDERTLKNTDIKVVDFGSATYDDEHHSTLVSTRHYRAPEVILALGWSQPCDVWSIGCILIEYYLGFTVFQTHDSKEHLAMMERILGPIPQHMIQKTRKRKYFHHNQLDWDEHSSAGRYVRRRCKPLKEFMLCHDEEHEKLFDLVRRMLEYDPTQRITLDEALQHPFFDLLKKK

CC(=O)Nc1ccc(N2C(=O)c3cccc4c(O)ccc(c34)C2=O)cc1
active: Potency [1] 2.31 µM | Potency [3] 79.4 µM | Potency [4] 112 µM | Potency [6] 39.8 µM
inactive: Potency [2] | Potency [5]

CCOc1ccc(/C=C2\SC(=S)N(NS(=O)(=O)c3ccc(C)cc3)C2=O)cc1OC
inactive: Potency [3] | activation [4] 5.33% [at 17.1 µM, percent relative to cAMP agonist control] | Potency [5] | activation [6] -1.1% [at 30.8 µM]
active: Potency [2] 56.2 µM

Cc1nc(Nc2ccc(S(=O)(=O)N3CCCCC3C)cc2)c2nnn(Cc3ccccc3)c2n1 (configuration not stated)
inactive: Potency [1] | Potency [2] | Potency [3] | Potency [4] | Potency [5] | Potency [6]

CN1CCN(c2ncc3nc(-c4cn(C)c5ccccc45)c(=O)n(CCC#N)c3n2)CC1
inactive: Potency [7] > 11.4 µM | activity change, negative = inhibition [8] -1.18% | activity change, negative = inhibition [10] 23.5% | Potency [11] > 9.22 µM | Potency [12] > 46 µM | Potency [13] | outcome [14] | Potency [16] | Potency [17] | Potency [2] | Potency [3] | Potency [4] | Potency [5]
active: Potency [9] 15.8 µM | Potency [15] 3.16 µM

CC1(C)C(OC(=O)CCC(=O)O)CC[C@]2(C)C1CC[C@@]1(C)C2C(=O)C=C2[C@@H]3C[C@@](C)(C(=O)O)CC[C@]3(C)CCC21C (some centres not stated)
inactive: Potency [18] | Potency [19] | Potency [20] | Potency [2] | Potency [3] | Potency [4]
active: Potency [5] 15.6 µM

COC(=O)Cc1c(C)c2ccc(OC(=O)c3ccco3)cc2oc1=O
inactive: Potency [2] | Potency [3] | activation [4] 7.89% [at 17.1 µM, percent relative to cAMP agonist control] | Potency [5] | activation [6] 4.06% [at 30.8 µM]

O=c1cnc2cnc(Oc3ccccc3)nc2n1Cc1cccs1
active: Potency [9] 7.94 µM | Potency [23] 1.26 µM | Potency [5] 15.6 µM
inactive: Potency [7] > 11.4 µM | activity change, negative = inhibition [10] -1.41% | outcome [21] | Potency [11] > 9.22 µM | Potency [12] > 46 µM | Potency [22] | outcome [14] | Potency [2] | Potency [3] | Potency [4]

N#CCOC(=O)[C@H](Cc1c[nH]c2ccccc12)NS(=O)(=O)c1ccc(Cl)cc1
inactive: Potency [3] | Potency [4] | Potency [6]
active: Potency [2] 37.9 µM | Potency [5] 53.6 µM

Source: PubChem BioAssay (NCATS)
